Compounds with a hit are over-represented: about 11% of the library has one in this group of screens.
L3MBTL1 inh: L3MBTL1 (human) inhibition; Potency, µM (top dose mostly 57.1 µM), usual class: inhibitors; 230,000 compounds, 0.66% hits; AID 485360; AlphaScreen L3MBTL1–H3K9me1 peptide binding; Q9Y468; also: nearly all actives have a fitted effect of over 60% in size
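L3MBTL1 50 nM + b-AHA-H3(1-15)K9me1 75 nM, 30 min RT; compound added, 30 min RT; streptavidin donor/Ni-chelate acceptor beads 10 ug/mL each final, 30 min RT dark; AlphaScreen read.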
JMJD2A Tudor inh: JMJD2A Tudor domain (human) inhibition; Potency, µM (titrated, usually from 114 µM), most hits filed as inhibitors; AlphaScreen JMJD2A-Tudor / H3K4me3 peptide binding; 390,000 compounds, 4.4% hits; AID 504339; also: nearly all actives have a fitted effect of over 50% in size
BAZ2B block: blocks human BAZ2B; Q9UIF8; AlphaScreen BAZ2B-H3K14Ac peptide displacement; Potency, µM (doses to about 114 µM), usual class: inhibitors; 360,000 compounds, 4.4% hits; AID 504333; also: nearly all actives have a fitted effect of over 60% in size
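Protein-peptide AlphaScreen: BAZ2B 50 nM, b-H3K14Ac 50 nM, 1x PBS pH 7.4 + 0.01% Tween-20. Preincubation 30 min RT; cpd 30 min RT (top 110 uM); beads 20 min RT, light-protected.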
G9a block: G9a (human) methyltransferase inhibition; AID 504332; G9a H3K9 monomethylation, AlphaScreen, 2 h; 350,000 compounds, 8.8% hits; Potency, µM (doses to about 102 µM), usual class: inhibitors; also: nearly all actives have a fitted effect of over 75% in size
Target sequence (Q96KQ7 913-1193 limits assumed): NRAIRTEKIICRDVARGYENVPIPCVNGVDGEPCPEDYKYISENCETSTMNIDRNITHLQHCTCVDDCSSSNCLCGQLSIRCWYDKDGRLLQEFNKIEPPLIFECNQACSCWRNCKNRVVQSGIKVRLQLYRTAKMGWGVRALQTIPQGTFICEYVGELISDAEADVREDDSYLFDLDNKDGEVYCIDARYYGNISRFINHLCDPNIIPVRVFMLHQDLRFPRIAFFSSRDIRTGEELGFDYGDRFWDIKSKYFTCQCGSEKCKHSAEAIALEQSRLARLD
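Step 1: enzyme (final 20 nM) with compound, 15 min RT. Step 2: substrate peptide 500 nM and SAM 20 uM, 2 h RT. Step 3: anti-H3K9me1 antibody and AlphaScreen beads, 10 min, then plate read.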
PI5P4K alpha inh: inhibitors of human PI5P4K alpha; PI5P4Kalpha enzyme, ADP-Glo luminescence, 60 min; active compounds read low; 330,000 compounds, 1.2% hits; max response, %; AID 652105; active = max response of -50% or lower; inconclusive = between -30% and -50%; inactive = -30% or higher; also: value at the top dose of about 77 µM
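ADP-Glo luminescence end-point after a 60 min room-temperature kinase reaction. PI5P4Kalpha and substrate in HEPES pH 7.4 buffer with EGTA, 0.1% CHAPS and 5% DMSO; ATP at 5 microM final.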
HP1b binding inh: inhibitors of HP1-beta chromodomain binding to methylated histone tails; P83916; 390,000 compounds, 0.56% hits; Potency, µM (series often up to 114 µM), actives largely listed as inhibitors; AlphaScreen HP1-beta / biotin-H3K9me3 peptide binding; also: nearly all actives have a fitted effect of over 70% in size
Target sequence (P83916 whole entry, looked up): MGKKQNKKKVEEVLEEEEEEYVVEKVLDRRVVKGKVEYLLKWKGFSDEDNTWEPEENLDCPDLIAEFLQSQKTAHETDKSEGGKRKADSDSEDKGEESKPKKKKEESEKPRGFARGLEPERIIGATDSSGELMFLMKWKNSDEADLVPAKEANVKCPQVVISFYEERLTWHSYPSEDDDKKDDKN
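AlphaScreen: HP1-beta (50 nM) preformed 30 min with biotin-H3(1-18)K9me3 peptide (50 nM) in PBS pH 7.4, 0.01% Tween-20. Compound added for 30 min at RT, then streptavidin donor/nickel chelate acceptor beads (10 ug/mL) for 30 min.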
Numbers stand for hits; – = inactive; ? = inconclusive; · = no result given; ! = not confirmed by another sample; [ ] = dose if it differs, or a comment. Unless noted, calls follow the shape of the dose curve; as a rule, active = well fitted inhibition curve with a large enough effect; inconclusive = small, poorly fitted or top-dose-only effect; inactive = no such curve, though single readings can be large or run the other way.

SMILES | L3MBTL1 inh | JMJD2A Tudor inh | BAZ2B block | G9a block | PI5P4K alpha inh | HP1b binding inh
CCN1C(C(=O)c2ccccc2)=C(OC(=O)c2ccccc2OC)c2ccccc2S1(=O)=O | · | ? | – | – | · | –
O=C1CN(N=Cc2ccco2)C(=O)N1 | · | – | · | · | – | –
Cc1ccccc1C(=O)Nc1sc2c(c1C(=O)N1CCCCC1)CCC(C)C2 (stereo unspecified) | · | – | ? | – | · | –
COc1ccc(N2CCN(C(=O)c3cccc(Cn4cc(Cl)cn4)c3)CC2)cc1 | · | ? | ? | 17.8µM | · | –
Cc1cccc(Cn2c(=O)n(-c3cc(C)cc(C)c3)c(=O)c3oc4ccccc4c32)c1 | · | – | – | – | · | –
Cc1oc(-c2ccc(C(=O)NC(C)c3ccccc3)cc2)nc1CS(=O)(=O)c1ccccc1 (stereo unspecified) | · | – | – | – | · | –
CC1CC(=O)N(CC(=O)Nc2ccc(F)cc2F)c2ccccc2S1 (stereo unspecified) | · | – | – | – | · | –
COc1ccccc1C(=O)N1c2ccccc2C(C)(c2ccc(Cl)cc2)CC1(C)C (stereo unspecified) | · | – | ? | – | · | –
CCCc1ccc(S(=O)(=O)N2CCN(C(C)C(=O)NCc3ccccc3)CC2)cc1 (stereo unspecified) | – | – | – | 56µM | – | –
C[n+]1cc[nH]c1SCC(=O)c1ccc(Cl)cc1 | – | – | · | 32µM | – | –
Cc1ccc(OCC(=O)Nc2sc3c(c2C(N)=O)CCCC3)c(C(C)(C)C)c1 | · | – | – | ? | · | –
CCc1ccc(C(=O)NNC(=O)CN2C(=O)NC3(CCCC3)C2=O)cc1 | – | – | – | –[12.7 µM] | – | –
CSc1ncc(Cl)c(C(=O)Nc2nnc(SC/C=C/c3ccccc3)s2)n1 | · | – | – | ? | · | –
O=C(O)c1ccccc1NCc1cccs1 | – | – | – | – | – | –
S=c1[nH]nc(-c2cccc(Br)c2)o1 | – | ? | – | 1.78µM | · | –
Cc1ccccc1Cn1nnc2c(=O)[nH]c(C3CCN(C(=O)c4ccccc4)CC3)nc21 | · | – | – | – | · | –
Cc1oc(-c2ccccc2Cl)nc1CS(=O)CC(=O)N1CCN(c2cccc(C(F)(F)F)c2)CC1 (stereo unspecified) | · | ? | – | – | · | –
CCN1CCN(CC(O)COC(c2ccccc2)c2ccccc2C)CC1 (stereo unspecified) | · | 5.62µM | 22.4µM | 3.16µM | – | ?
CC(=O)OCON[N+]([O-])=NC1CCCCC1 | · | 20µM | · | · | · | ?
COc1cc(CN(C)CC2CCCN(CCc3cccc(C(F)(F)F)c3)C2)ccc1O (stereo unspecified) | – | – | – | 44.7µM | – | –
Cc1ccc(C(C)C)c(OCC(=O)Nc2ccc(-c3nc4ncccc4o3)cc2C)c1 | · | – | – | – | · | –
CCCC(=O)NC(=S)Nc1cccc(NC(=O)c2ccccc2)c1 | – | – | – | · | – | –
COCCN1C(=O)C(=O)/C(=C(/O)c2ccc(S(=O)(=O)N3CCOCC3)cc2)C1c1cccc(OC)c1 (stereo unspecified) | · | – | – | 71µM | – | –
CC(=O)c1cc2c(O)c(O)ccc2o1 | ? | ? | – | 3.98µM | · | –
Cc1cccc(NC(=O)CN2C(=O)CSc3ccc(S(=O)(=O)N4CCCC4)cc32)c1C | · | – | – | – | · | –
SMILES | L3MBTL1 inh | JMJD2A Tudor inh | BAZ2B block | G9a block | PI5P4K alpha inh | HP1b binding inh
CCOc1cc(C(=S)N2CCCCC2)ccc1OS(=O)(=O)c1ccc(Br)cc1 | – | – | – | – | · | –
CC(=O)NC(CC(=O)Nc1cccc(S(=O)(=O)N2CCCCC2)c1)c1ccccc1 (stereo unspecified) | · | – | – | 50µM | – | –
CC1=NN(c2ccccc2)C(=O)/C1=C/c1cc2cc(C)ccc2nc1N1CCCCC1 | – | · | 8.9µM | –[0.0925 µM] | · | ·
O=[N+]([O-])c1ccc(SCCc2ccncc2)cc1 | – | 50µM! | 50µM | 11µM | ? | ?
Cc1[nH]n(-c2ccccc2)c(=O)c1/C=N/O | – | 79µM | 50µM | · | · | –
Fc1ccc(NCc2ccccc2-c2nnc(-c3ccccc3Cl)o2)cc1Cl | · | – | – | – | · | –
CCc1ccc(NC(=O)C(=O)N/N=C(\C)CC(=O)Nc2ccc(OC)cc2)cc1 | – | – | – | ? | – | –
CC(C)(Oc1ccc(Cl)cc1)C(=O)NCc1ccc(S(N)(=O)=O)cc1 | – | – | ? | 45µM | – | –

Screening results from PubChem BioAssay.
